{"source": "PubChem BioAssay AID1963576", "about": "(National Center for Advancing Translational Sciences (NCATS), 2024)", "note": "In all, about 46,000 compounds went through this assay and about 60 (0.1%) were called active. Where a call stands in place of a potency, no number is given. Not shown: some 3% with an inconclusive outcome. The sample holds actives, similar compounds and a random draw of the others, so the mix is not that of the screen. The call rests on the fitted dose curve; in most records, active means well fitted inhibition curve with a large enough effect; inconclusive means small, poorly fitted or top-dose-only effect; inactive means no such curve, though single readings can be large or run the other way. Potency means the concentration at half of the fitted maximal effect.", "data": [{"experiment": "Primary qHTS assay for Inhibitors of ovarian cancer metastasis using an organotypic tumor microenvironment (TME) model; further: nearly all actives have a fitted effect of over 65% in size;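 on potency: count of GFP cancer cells still attached after washing and fixation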.", "conditions": "SKOV3ip1-GFP adhesion/invasion on 3D omental model, fluorescence; series mostly up to 45.8 µM", "source_text": "PI: Ernst Lengyel MD., Ph.D. Department of Obstetrics and Gynecology, Section of Gynecologic Oncology University of Chicago Medicine, Chicago, Illinois. The tumor microenvironment (TME) is a key determinant of metastatic efficiency. We performed a quantitative high-throughput screen (qHTS) of diverse medicinal chemistry tractable scaffolds (44,420 compounds) and pharmacologically active small molecules (386 compounds) using a layered organotypic, robust assay representing the ovarian cancer metastatic TME. This 3D model contains primary human mesothelial cells, fibroblasts, and extracellular matrix, to which fluorescently labeled ovarian cancer cells are added. Initially, 100 compounds inhibiting ovarian cancer adhesion/invasion to the 3D model in a dose-dependent manner were identified. Of those, eight compounds were confirmed active in five high-grade serous ovarian cancer cell lines and were further validated in secondary in vitro and in vivo biological assays. […] Specifically, NCGC00117362 and PP-121 inhibited ovarian cancer adhesion, invasion, and proliferation, whereas milciclib inhibited ovarian cancer invasion and proliferation. […] To evaluate the clinical potential of NCGC00117362, structure - activity relationship studies were performed. […] The three compounds identified have promise as therapeutics for prevention and treatment of ovarian cancer metastasis.\nPROTOCOL TABLE (as described by Inglese J, Shamu CE and Guy RK. 2007) SEQUENCE No. (e.g., 1, 2, 3, etc.); […] (e.g., Cells, Incubation, Reagent, etc.); VALUE; DESCRIPTION. 1; Cells; 4 uL; primary human omental fibroblast, black, clear bottom, low base, 1536-well Aurora assay plate. 2; Incubation; 48 hr; 37C. 3; Cells; 3 uL; 1,200 SKOV3ip1-GFP cells. 4; Compounds; 23nL; acoustic dispenser. 5; Incubation; 2 hr; room temperature. 6; Incubation; 16 hr; 37C. 7; Wash; 5 uL; 1x PBS. 8; Fixing; 5 uL; 4% paraformaldehyde (PFA). 9; Incubation; 15 min; room temperature 10; Wash, 5 uL; 1x PBS. 11; Detection; Fluorescence, excitation filter 488 nm, emission filter 509 nm. NOTES (numbers refer to Sequence numbers above) 1. For the 1,536-well format, 40 primary human omental fibroblasts and 400 mesothelial cells were seeded with 0.02 µg fibronectin and 0.02 µg collagen type I in 4 µL of growth media (2.3 mm2; Supplementary Fig. S1A). 2. Assay plates were incubated for 48 hours at 37 C. 3. After incubation, 1,200 SKOV3ip1-GFP were seeded in 3 µL of serum-free media (growth media minus FBS) on top of primary human omental cells. 4. Compounds or controls were added to each well immediately after the addition of the cancer cells. Compounds were screened in four doses (0.36-46 µmol/L), and the plates contained the positive control (Tomatine) in eight doses (0.035-75 µmol/L) and DMSO (equal volume controls) 5 - 6. The plates were incubated at room temperature for 2 hours and then at 37 degrees C for 16 hours. 7 - 10. Following incubation, the media were aspirated and each well washed with PBS (5 µL) and then fixed with 4% paraformaldehyde (PFA; 5 µL). After 15 minutes, the PFA solution was aspirated, PBS (5 µL) was added. 11. The number of GFP-labeled cells analyzed using a fluorescent cytometer TTP LabTech Acumen eX3 using 488 nm excitation filter and 509 nm emission filter. Data was normalized to the DMSO treated for negative and Tomatine treated wells for positive control. REFERENCES: Inglese J, Shamu CE and Guy RK, Reporting data from high throughput screening of small molecule libraries, Nature Chemical Biology, 2007, 3(8): 438-441. doi.org/10.1038/nchembio0807-438. Yasgar A, Shinn P, Jadhav A, Auld DS, Michael S, Zheng W, Austin CP, Inglese J and Simeonov A, Compound Management for Quantitative High-Throughput Screening. J. Assoc. Lab. Auto., 2008, 13: 79-89. doi: 10.1016/j.jala.2007.12.004.", "values": [{"molecule": "Cc1ccc(NC(=O)Cn2cnc3nc4c(cc3c2=O)CCCC4)cc1Cl", "Potency": "inactive"}, {"molecule": "CCOC(=O)C1CCCN(S(=O)(=O)c2cc(-c3cc(C)no3)ccc2OC)C1", "note": "(configuration not stated)", "Potency": "inactive"}, {"molecule": "Cc1nn(-c2ccc(N3CCCCC3)nn2)c(C)c1CCC(=O)NCc1ccc(F)cc1", "Potency": "inactive"}, {"molecule": "COc1ccc(C2(C#N)CCC(C(=O)O)CC2)cc1OC1CCCC1", "note": "(configuration not stated)", "Potency": "inactive"}, {"molecule": "Cc1ccc(-c2cc(N)n(Cc3cccc(Cl)c3)n2)cc1", "Potency": "inactive"}, {"molecule": "COc1ccc(C(=O)Nc2ccc3nc(N4CCCCC4)cc(C)c3c2)cc1OC", "Potency": "inactive"}, {"molecule": "Cc1nn(Cc2ccc(F)cc2)c(C)c1NC(=O)c1cc(CC(C)C)on1", "Potency": "inactive"}, {"molecule": "O=C(CSCc1cnn(-c2ccccc2)c1-n1cccc1)NCc1ccccc1Br", "Potency": "inactive"}, {"molecule": "CCC(C(=O)Nc1cc(OC)ccc1OC)n1c(=O)c(C(F)(F)F)nc2ccccc21", "note": "(configuration not stated)", "Potency": "inactive"}, {"molecule": "CCN(CC)CCNC(=O)c1c(C)[nH]c(C=C2C(=O)Nc3ccc(F)cc32)c1C", "Potency": "inactive"}, {"molecule": "CSc1oc(-c2cccs2)nc1S(=O)(=O)c1ccc(Br)cc1", "Potency": "inactive"}, {"molecule": "Cc1ccc(C)c(Nc2nnc(-c3ccc(C)c(S(=O)(=O)N4CCCCC4)c3)c3ccccc23)c1", "Potency": "inactive"}, {"molecule": "Cc1ccc(C)c(Cn2c(C)c(CNCc3ccc(F)cc3)c(C(=O)O)c2C)c1", "Potency": "inactive"}, {"molecule": "CN(C(=O)CSc1nnc(NC(=O)Nc2ccccc2)s1)c1ccccc1", "Potency": "inactive"}, {"molecule": "CCCCS(=O)(=O)c1oc(-c2cccs2)nc1S(=O)(=O)c1ccccc1", "Potency": "2510 nM (active)"}, {"molecule": "CCOc1ccccc1NC(=O)Cn1c(=O)n(-c2cccc(C)c2)c(=O)c2c1c1cc(OC)ccc1n2C", "Potency": "inactive"}, {"molecule": "Cc1ccc2nc(N3CCN(c4cccc(Cl)c4)CC3)c3nnnn3c2c1", "Potency": "inactive"}, {"molecule": "COc1ccc(/C=C/c2nc(C#N)c(NCc3ccc(F)cc3)o2)cc1OC", "Potency": "inactive"}, {"molecule": "Cc1cccc(N2CCN(C(=O)c3cc4c(=O)oc5ccccc5c4s3)CC2C)c1", "note": "(configuration not stated)", "Potency": "inactive"}, {"molecule": "CCOc1ccc(NC(=O)c2cc3c(=O)n(Cc4cccs4)ccc3nc2C)cc1", "Potency": "inactive"}, {"molecule": "COc1ccccc1-c1cc2nc(C)c(CCC(=O)NC3CCCCC3)c(C)n2n1", "Potency": "inactive"}, {"molecule": "Cc1cccc(NC(=O)c2nnn(CC(=O)Nc3ccc(C(C)C)cc3)c2N)c1C", "Potency": "inactive"}, {"molecule": "COc1ccc(NC(=O)c2cnc(Nc3ccc(C)c(Cl)c3)c3ccccc23)cc1OC", "Potency": "inactive"}, {"molecule": "COc1ccc(Cn2ccc3nc(C)c(C(=O)Nc4ccc(C)c(F)c4)cc3c2=O)cc1", "Potency": "inactive"}, {"molecule": "O=[N+]([O-])c1cc(-c2nc(-c3ccccc3)no2)ccc1NCc1ccco1", "Potency": "inactive"}, {"molecule": "CCOC(=O)C1CCC(CN(Cc2ccc(OC)cc2)S(=O)(=O)c2ccc(F)c(C(=O)Nc3cc(C)ccc3C)c2)CC1", "note": "(configuration not stated)", "Potency": "inactive"}, {"molecule": "CCOc1ccc(NC(=O)CCc2c(C)nn(-c3ccc(N4CCCC4)nn3)c2C)cc1", "Potency": "inactive"}, {"molecule": "CCCCNC(=O)C1CCCN(c2nnc(C)c3c(C)n(-c4ccc(Cl)cc4)nc23)C1", "note": "(configuration not stated)", "Potency": "inactive"}, {"molecule": "O=C(CCc1ccccc1)NCc1ccc2c(c1)CCN2C(=O)c1ccccc1", "Potency": "inactive"}, {"molecule": "CCN(Cc1ccccc1)C(=O)CCS(=O)(=O)c1ccc2c(c1)oc(=O)n2C", "Potency": "inactive"}, {"molecule": "Cc1cc(O)c(C(c2ccccc2)N2CCN(c3ccccc3F)CC2)c(=O)n1Cc1ccco1", "note": "(configuration not stated)", "Potency": "inactive"}, {"molecule": "CN(CC(=O)Nc1ccccc1F)S(=O)(=O)c1ccc2c(c1)c(=O)n(C)c(=O)n2C", "Potency": "inactive"}, {"molecule": "COc1ccccc1CNC(=O)c1ccc(-n2c(C)cc3c2CCCC3)cc1", "Potency": "inactive"}, {"molecule": "COC(=O)c1ccc(OC)c(Cn2c(=O)n(Cc3ccccc3)c(=O)c3c2c2cc(OC)ccc2n3C)c1", "Potency": "inactive"}, {"molecule": "Cc1ccc(NC(=O)CCCn2c(=O)c3cccn3c3ccccc32)cc1Cl", "Potency": "inactive"}, {"molecule": "O=C(CCCn1c(=O)c2cccn2c2cccnc21)NCc1ccc(F)cc1", "Potency": "inactive"}, {"molecule": "CCSc1ncc(Cl)c(C(=O)Nc2cc(C)ccc2C)n1", "Potency": "inactive"}, {"molecule": "Cc1ccc2nc(COc3ccc(NC(=O)COc4ccccc4F)cc3)cc(=O)n2c1", "Potency": "inactive"}, {"molecule": "Cc1cccc(NC(=O)CN(c2ccc(C(C)C)cc2)S(=O)(=O)c2c(C)nn(C)c2C)c1C", "Potency": "inactive"}, {"molecule": "COc1cc2ccccc2cc1C(=O)Nc1cccc(-c2nc3ccccc3o2)c1", "Potency": "inactive"}, {"molecule": "CCOC(=O)CN1C(C(=O)c2ccccc2)=C(OC(=O)C(C)(C)C)c2ccccc2S1(=O)=O", "Potency": "inactive"}, {"molecule": "Cc1ccc(C(=O)Nc2cc3c(cc2N2CCCC2)n(C)c(=O)c(=O)n3C)cc1", "Potency": "inactive"}, {"molecule": "COc1cccc(C(=O)NC(=O)Nc2ccc(-c3cc(C(F)(F)F)nn3-c3ccccc3)cc2)c1", "Potency": "inactive"}, {"molecule": "COc1ccc(C2(Nc3cccc(F)c3)C(=O)c3ccccc3C2=O)cc1", "Potency": "inactive"}, {"molecule": "COc1ccc(NC(C)=O)cc1NC(=O)CN1CCN(c2ccc(F)cc2)CC1", "Potency": "inactive"}, {"molecule": "CCCOc1ccc(NC(=O)CC2C(=O)N(c3ccccc3)C(=O)N2Cc2ccco2)cc1", "note": "(configuration not stated)", "Potency": "inactive"}, {"molecule": "CC(=O)O[C@]1(C(C)=O)CC[C@@H]2[C@@H]3C[C@H](C)C4=CC(=O)CC[C@]4(C)[C@H]3CC[C@@]21C", "Potency": "inactive"}, {"molecule": "O=C(CCSCc1cccc(F)c1)NCc1ccccc1", "Potency": "inactive"}, {"molecule": "O=C(CN1c2ccccc2S(=O)(=O)c2ccccc21)Nc1cccc(C(F)(F)F)c1", "Potency": "inactive"}, {"molecule": "CCOC(=O)C1CCN(c2ncnc3c2c(-c2ccccc2)cn3-c2cccc(C)c2)CC1", "Potency": "inactive"}, {"molecule": "CCC(C(=O)Nc1cccc(Cl)c1C)n1nc(-c2ccc(C)cc2)ccc1=O", "note": "(configuration not stated)", "Potency": "inactive"}, {"molecule": "CC1=C(c2ccc(F)cc2)S(=O)(=O)N=C1N1CCC(C(=O)NCCc2ccccc2C)CC1", "Potency": "inactive"}, {"molecule": "CN1CCN(c2oc(-c3ccc(COc4ccc(Cl)cc4)o3)nc2C#N)CC1", "Potency": "inactive"}, {"molecule": "Cn1ccc2cc(S(=O)(=O)N3CCCC(C(=O)NCc4ccccc4F)C3)ccc21", "note": "(configuration not stated)", "Potency": "inactive"}, {"molecule": "COc1ccc(CCNC(=O)C(=O)NCC(c2ccco2)S(=O)(=O)c2cccs2)cc1OC", "note": "(configuration not stated)", "Potency": "inactive"}, {"molecule": "Cc1ccc2nc(NC(=O)c3nc(SCc4ccccc4F)ncc3Cl)sc2c1", "Potency": "inactive"}, {"molecule": "CC(C)(C)c1[nH]cnc1C=c1[nH]c(=O)c(=Cc2ccccc2)[nH]c1=O", "Potency": "inactive"}]}]}
